Read-out in experiment [1]: Monokine induced gamma interferon (MIG), CXCL9 (gene 4283)
The experiment is described as follows: BSK_3C_MIG: BioMAP Diversity Plus: 3C Assay for Monokine induced gamma interferon (MIG) Biomarker Activity (AID 2283021). Conditions: primary human endothelial cells (HUVEC); actives raise or lower the signal. Put shortly:
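ELISA-measured MIG in dosed HUVEC 3C cultures at 24 h, analysed by bidirectional fitting with DMSO defining baseline activity.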

The target of experiment [2] is human Vitamin D Receptor (VDR), VDR (gene 7421) (UniProt P11473). Kind of experiment: ATG_VDR_TRANS: Attagene TRANS-FACTORIAL HepG2 Assay for human Vitamin D Receptor (VDR) (AID 2283022; active = hit-call score of the fitted dose curve at least 0.9, where 1 is the maximum). In outline:
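Multiplexed TRANS reporter in HepG2; 24 h treatment; reporter mRNA by RT-PCR plus capillary electrophoresis; upregulation scored relative to DMSO.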

Experiment [3] in a line: BSK_3C_SRB: Viability Assessment in the BioMAP Diversity Plus: 3C Assay (AID 2283023).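 Note: cells read 24 h after compound dosing; fitted both ways against DMSO so a hit may be signal rise or drop.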 Conditions: primary human endothelial cells (HUVEC). In outline: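 Overt cytotoxicity is gauged in parallel confluent HUVEC cultures by SRB total-protein staining at the time of biomarker measurement, 24 h after dosing. Gain or loss of signal is fitted versus DMSO.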
Read-out in experiment [4]: Matrix Metallopeptidase 1 (MMP1), MMP1 (gene 4312)
The experiment is described as follows: BSK_BE3C_MMP1: BioMAP Diversity Plus: BE3C Assay for Matrix Metallopeptidase 1 (MMP1) Biomarker Activity (AID 2283024). The following applies: primary human bronchial epithelial cells; actives raise or lower the signal. Put shortly: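 In this multiplexed primary-cell system, human bronchial epithelium received chemicals for 24 h before an ELISA for MMP1. Values reflect bidirectional fits normalised to the DMSO baseline.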

Experiment [5] is described as follows: BSK_3C_Vis: BioMAP Diversity Plus: 3C Assay for Morphology Visualization (AID 2283025).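 For AC50: light microscopy image of cell morphology used as background control.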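 Note: fitted both ways so gain or loss versus DMSO counts.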 The following applies: primary human endothelial cells (HUVEC). In outline:
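Light-microscopy morphology readout, 24 h exposure, human primary umbilical vein endothelium; analysed relative to DMSO with bidirectional fitting.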

Read-out in experiment [6]: Pselectin, SELP (gene 6403)
Kind of experiment: BSK_4H_Pselectin: BioMAP Diversity Plus: 4H Assay for Pselectin Biomarker Activity (AID 2283026). Conditions: primary human endothelial cells (HUVEC); actives raise or lower the signal. In outline: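 Bidirectional fits against DMSO gave the endpoint. Cells: primary human umbilical vein endothelium, chemical-treated for 24 h before ELISA detection of P-selectin.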

A short description of experiment [7]: BSK_4H_SRB: Viability Assessment in the BioMAP Diversity Plus: 4H Assay (AID 2283027).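 For AC50: curves fitted both ways versus DMSO so AC50 may be loss or gain.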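 Note: cells exposed to compound for 24 h before staining.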 The following applies: primary human endothelial cells (HUVEC). In outline:
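HUVEC, 24 h post-dose; 10% TCA fix, 0.1% SRB stain, A560 nm. Total protein = overt cytotoxicity, parallel to biomarker read. Bidirectional fit vs DMSO baseline.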

Experiment [8] in a line: BSK_BE3C_SRB: Viability Assessment in the BioMAP Diversity Plus: BE3C Assay (AID 2283028).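 For AC50: fitted both ways so AC50 may mark signal gain or loss versus DMSO.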 The following applies: primary human bronchial epithelial cells. In outline: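 SRB total-protein staining (0.1%, after TCA fixation) of chemically dosed human bronchial epithelial primary cells at 24 h; DMSO serves as the negative control for bidirectional curve fitting.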
Read-out in experiment [9]: Thrombomodulin, THBD (gene 7056)
Kind of experiment: BSK_3C_Thrombomodulin: BioMAP Diversity Plus: 3C Assay for Thrombomodulin Biomarker Activity (AID 2283029). Conditions: primary human endothelial cells (HUVEC); actives raise or lower the signal. Put shortly: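 In a multiplexed primary-cell system, human umbilical vein endothelium received chemical and was assayed 24 h later for thrombomodulin by ELISA. Parallel cultures were SRB-stained (0.1% SRB after 10% TCA fixation, read at 560 nm) to flag cytotoxicity.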

Read-out in experiment [10]: Urokinase-type plasminogen activator receptor (uPAR), PLAUR (gene 5329)
Kind of experiment: BSK_4H_uPAR: BioMAP Diversity Plus: 4H Assay for Urokinase-type plasminogen activator receptor (uPAR) Biomarker Activity (AID 2283030). Conditions: primary human endothelial cells (HUVEC); actives raise or lower the signal. Put shortly: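 Endpoint derived via bidirectional curve fitting against DMSO baseline; readout was ELISA detection of uPAR on umbilical vein endothelial cells at 24 h post-treatment, with SRB-stained parallel cultures assessing cytotoxicity.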

Read-out in experiment [11]: Vascular endothelial growth factor receptor 2 (Homo sapiens) (UniProt P35968)
Kind of experiment: BSK_4H_VEGFRII: BioMAP Diversity Plus: 4H Assay for Vascular endothelial growth factor receptor 2 (VEGFR2) Biomarker Activity (AID 2283031). The following applies: primary human endothelial cells (HUVEC); actives raise or lower the signal. Put shortly:
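In this multiplexed HUVEC system, biomarker ELISA was performed after 24 h chemical exposure. Parallel SRB staining (TCA fixation, 560 nm) tracked cytotoxicity; DMSO served as baseline.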

Read-out in experiment [12]: Human Leukocyte Antigen - DR isotype (HLADR), HLA-DRA (gene 3122)
The experiment is described as follows: BSK_BE3C_HLADR: BioMAP Diversity Plus: BE3C Assay for Human Leukocyte Antigen - DR isotype (HLADR) Biomarker Activity (AID 2283032). Conditions: primary human bronchial epithelial cells; actives raise or lower the signal. Put shortly: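 BioMAP BE3C format: human bronchial epithelium, 24 h compound treatment, ELISA detection of HLA-DR, with bidirectional analysis relative to DMSO.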

Read-out in experiment [13]: Vascular cell adhesion molecule 1 (VCAM1), VCAM1 (gene 7412)
The experiment is described as follows: BSK_4H_VCAM1: BioMAP Diversity Plus: 4H Assay for Vascular cell adhesion molecule 1 (VCAM1) Biomarker Activity (AID 2283033).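 For outcome: cell-surface VCAM-1 protein measured by ELISA.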 Conditions: primary human endothelial cells (HUVEC); actives raise or lower the signal. Put shortly: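 In this human endothelial (HUVEC) system, biomarker ELISA was run 24 h after compound addition, and total protein in parallel wells was assessed by SRB at 560 nm; DMSO served as negative control.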

Read-out in experiment [14]: Interferon-gamma inducible Protein 10 (IP10), CXCL10 (gene 3627)
Kind of experiment: BSK_BE3C_IP10: BioMAP Diversity Plus: BE3C Assay for Interferon-gamma inducible Protein 10 (IP10) Biomarker Activity (AID 2283034). The following applies: primary human bronchial epithelial cells; actives raise or lower the signal. In outline: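 BE3C cells (human bronchial epithelial, primary); 24 h exposure; ELISA for IP-10; DMSO-referenced bidirectional fit.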

Read-out in experiment [15]: Monokine induced gamma interferon (MIG), CXCL9 (gene 4283)
The experiment is described as follows: BSK_BE3C_MIG: BioMAP Diversity Plus: BE3C Assay for Monokine induced gamma interferon (MIG) Biomarker Activity (AID 2283035).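 Note: MIG protein measured by ELISA in BE3C cultures after 24 h of dosing.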 The following applies: primary human bronchial epithelial cells; actives raise or lower the signal. Put shortly: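 Dose cells (human primary bronchial epithelial), incubate 24 h, quantify MIG by ELISA, then fit concentration–response in both directions relative to DMSO control.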

Read-out in experiment [16]: Transforming growth factor beta 1 (TGFb1), TGFB1 (gene 7040)
Kind of experiment: BSK_BE3C_TGFb1: BioMAP Diversity Plus: BE3C Assay for Transforming growth factor beta 1 (TGFb1) Biomarker Activity (AID 2283036;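 for outcome: TGF-b1 protein level measured by ELISA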). The following applies: primary human bronchial epithelial cells; actives raise or lower the signal. Put shortly:
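TGF-b1 measured via ELISA, 24 h after chemical dosing of human bronchial epithelial cells (BE3C). Overt cytotoxicity assessed in parallel by SRB (0.1%, TCA-fixed, 560 nm); analysis bidirectional relative to DMSO.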

Read-out in experiment [17]: Plasminogen activator inhibitor-1 (PAI1), SERPINE1 (gene 5054)
Kind of experiment: BSK_BE3C_PAI1: BioMAP Diversity Plus: BE3C Assay for Plasminogen activator inhibitor-1 (PAI1) Biomarker Activity (AID 2283037). The following applies: primary human bronchial epithelial cells; actives raise or lower the signal. In outline: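 In this multiplexed primary-cell system, bronchial epithelial cells receive test chemical and are sampled at 24 h. PAI-1 is read by ELISA, with DMSO serving as negative control for bidirectional fitting.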

Read-out in experiment [18]: urokinase plasminogen activator (uPA), PLAU (gene 5328)
The experiment is described as follows: BSK_BE3C_uPA: BioMAP Diversity Plus: BE3C Assay for urokinase plasminogen activator (uPA) Biomarker Activity (AID 2283038).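 For outcome: uPA protein level quantified by ELISA in cell cultures; uPA read one day after compound addition.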 Conditions: primary human bronchial epithelial cells; actives raise or lower the signal. In outline:
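Using confluent primary human lung bronchial epithelial cultures, we dosed chemicals, waited 24 h, then ran a uPA ELISA, fitting bidirectionally against DMSO.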

Read-out in experiment [19]: Urokinase-type plasminogen activator receptor (uPAR), PLAUR (gene 5329)
The experiment is described as follows: BSK_BE3C_uPAR: BioMAP Diversity Plus: BE3C Assay for Urokinase-type plasminogen activator receptor (uPAR) Biomarker Activity (AID 2283039).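 For outcome: uPAR protein level measured by ELISA on the cells; cells exposed to compound for one day before measurement.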 Conditions: primary human bronchial epithelial cells; actives raise or lower the signal. In outline:
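Chemically treated human bronchial epithelial cells (lung primary) are assayed for uPAR by ELISA after 24 h, with data fitted in both directions using DMSO as negative control.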

Read-out in experiment [20]: Interleukin-6 (IL6), IL6 (gene 3569)
Kind of experiment: BSK_CASM3C_IL6: BioMAP Diversity Plus: CASM3C Assay for Interleukin-6 (IL6) Biomarker Activity for (AID 2283040). The following applies: primary human coronary artery smooth muscle cells; actives raise or lower the signal.

The values below come from PubChem BioAssay (EPA / NIEHS).

Records with an inconclusive call do not appear. The source made the active and inactive calls. Rule for the calls, unless noted: active = hit-call score of the fitted dose curve at least 0.9, where 1 is the maximum; inactive = score below 0.9.

In general, AC50 refers to the concentration at which the activity in the assay is half-maximal.

human Vitamin D Receptor (VDR), VDR (gene 7421), sequence (P11473 whole entry, looked up): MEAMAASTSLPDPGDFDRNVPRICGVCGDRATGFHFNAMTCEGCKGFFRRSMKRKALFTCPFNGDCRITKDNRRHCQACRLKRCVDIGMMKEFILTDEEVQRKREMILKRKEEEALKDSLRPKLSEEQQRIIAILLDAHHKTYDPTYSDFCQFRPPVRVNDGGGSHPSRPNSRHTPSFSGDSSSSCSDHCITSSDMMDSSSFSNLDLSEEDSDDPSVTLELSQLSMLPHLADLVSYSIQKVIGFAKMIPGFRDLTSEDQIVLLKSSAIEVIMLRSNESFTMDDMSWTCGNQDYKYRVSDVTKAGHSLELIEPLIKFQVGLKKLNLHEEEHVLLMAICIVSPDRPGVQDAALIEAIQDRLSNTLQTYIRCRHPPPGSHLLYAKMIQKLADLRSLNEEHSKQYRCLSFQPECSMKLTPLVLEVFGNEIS

In the case of `O=C1CCCCCCCCCCCCCCO1`, the outcome in experiment [1], in experiment [2], in experiment [4], in experiment [11] and in experiment [15] was inactive. Further, the AC50 was 27.1 µM (active) in experiment [3]; 14.4 µM (active) in experiment [5]; 27.6 µM (active) in experiment [6]; 27.4 µM (active) in [7]; 9.72 µM (active) in [8]; 20 µM (active) in [9]. The AC50 in experiment [10] is 23.7 µM (active); in [12] it was 20 µM (active); in experiment [13] it was 27.4 µM (active); in experiment [14], 12.6 µM (active); in experiment [16], 14.6 µM (active); in [17] it was 20 µM (active). Moreover, the AC50 in [18] is 32.7 µM (active); in [19] it was 20 µM (active); in [20] it was 31.6 µM (active).

On to `O=C(O)c1cn(C2CC2)c2cc(N3CCNCC3)c(F)cc2c1=O`, for which the result in experiment [1], in experiment [3], in experiment [4], in [5], in experiment [6] and in experiment [7] was inactive. Moreover, the outcome in experiment [8], in experiment [9], in [10], in [11], in experiment [12] and in experiment [13] was inactive. Moreover, the result in experiment [14], in experiment [15], in experiment [16], in experiment [17], in experiment [18] and in [19] was inactive. In addition, the outcome in [20] was inactive.

For the compound `O=C(O)c1ccc([N+](=O)[O-])cc1`, the result in experiment [1], in experiment [2], in experiment [3], in [4], in [5] and in experiment [6] was inactive. The outcome in experiment [7], in experiment [8], in experiment [9], in [10], in experiment [11] and in experiment [12] was inactive. Also, the outcome in [13], in experiment [14], in [15], in experiment [16], in experiment [17] and in [18] was inactive. The result in experiment [19] and in [20] was inactive.

Consider `O=C=NC1CCC(CC2CCC(N=C=O)CC2)CC1` (configuration not stated), for which the outcome in [1], in [2], in experiment [3], in [4], in [6] and in experiment [7] was inactive. Further, the result in experiment [8], in experiment [9], in experiment [10], in experiment [11], in [12] and in experiment [13] was inactive. Moreover, the outcome in experiment [14], in experiment [15], in [16], in experiment [17], in experiment [18] and in [19] was inactive. In addition, the result in [20] was inactive. Besides, the AC50 in experiment [5] is 37.5 µM (active).

Take `c1ccc2c(c1)c1cccc3ccc4cccc2c4c31`: the outcome in experiment [1], in [3], in experiment [4], in [5], in [6] and in [7] was inactive. The outcome in [8], in experiment [9], in experiment [10], in experiment [11], in [12] and in [13] was inactive. The outcome in experiment [14], in experiment [15], in [16], in experiment [17], in experiment [18] and in experiment [19] was inactive. Besides, in experiment [20], the result was inactive.

`N#Cc1ccc(CC(=NNC(=O)Nc2ccc(OC(F)(F)F)cc2)c2cccc(C(F)(F)F)c2)cc1`: the result in experiment [1], in experiment [3], in [4], in experiment [5], in experiment [6] and in experiment [7] was inactive. Moreover, the outcome in [8], in experiment [9], in [10], in experiment [11], in [12] and in [13] was inactive. The outcome in experiment [14], in experiment [15], in experiment [16], in experiment [17], in [18] and in [19] was inactive. The outcome in experiment [20] was inactive.
